Among the test systems are NCI-H23 lung; NCI-H226 lung; NCI-H322M lung; HOP-62 NSCLC; NCI-H460 lung; HOP-92 NSCLC; NCI-H522 lung; A549/ATCC NSCLC; 786-0 renal; COLO 205 colon.
Holding throughout (assay): NCI-60 one-dose screen, 48 h (100 = growth as untreated, 0 = no growth, -100 = all killed)
Settings in all cases: 10 µM unless noted

This is part of a sample that, as a whole, favours compounds with a hit. Of some 83,000 tested, about 20% had one in any assay.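 Results are percent growth after 48 hours of single-concentration exposure. 100 means growth as in untreated cells, lower positive values show inhibition; negative values down to -100 show cell death.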 Unmarked numbers belong to inactive results. Activity calls are given as the source filed them. How the source made its calls: active means growth percent below 10; inactive means the rest.

Turning to `CCCS(=O)(=O)Nc1ccc(F)c(C(=O)c2c[nH]c3ncc(-c4ccc(Cl)cc4)cc23)c1F`, the growth with NCI-H23 lung was 56%; in the assay on NCI-H226 lung, 57.2%; in the assay on NCI-H322M lung, 27.8%; in the assay on HOP-62 NSCLC, 34.8%; in the assay with NCI-H460 lung, 17.3%; in the assay with HOP-92 NSCLC, 28%. The growth is 28.9% in the assay on NCI-H522 lung, 25.6% in the assay on A549/ATCC NSCLC, 19% in the assay with 786-0 renal and -4.91% (active) in the assay with COLO 205 colon.

For `C1=C\COCc2cc(ccc2OCCN2CCCC2)Nc2nccc(n2)-c2cccc(c2)COC/1`, the growth with NCI-H23 lung is -17.3% (active); with NCI-H226 lung, -64.9% (active); with NCI-H322M lung, -8.53% (active); in the assay on HOP-62 NSCLC, -18.1% (active); in the assay on NCI-H460 lung, -34.5% (active); in the assay with HOP-92 NSCLC, -0.764% (active). For the same compound, the growth in the assay on NCI-H522 lung is -58.1% (active); with A549/ATCC NSCLC, -17.3% (active); in the assay on 786-0 renal it was 1.51% (active); with COLO 205 colon, -82% (active).

With `CCCCCCCC(=O)SCC/C=C/[C@@H]1CC(=O)NCc2cccc(n2)C2=N[C@@](C)(CS2)C(=O)N[C@@H](C(C)C)C(=O)O1`, the growth in the assay on NCI-H23 lung is 2.23% (active); in the assay with NCI-H226 lung it was -9.02% (active); with NCI-H322M lung, -5.77% (active); in the assay with HOP-62 NSCLC, -22.2% (active); with NCI-H460 lung it was 5.88% (active); with HOP-92 NSCLC it was -5.42% (active). Besides, the growth in the assay on NCI-H522 lung was -12.7% (active); in the assay with A549/ATCC NSCLC, 0.749% (active); in the assay with 786-0 renal it was 10.8%; in the assay with COLO 205 colon it was -61.8% (active).

With `COC(=O)C1CCc2sc3ncnc(Nc4cn[nH]c4C(=O)Nc4ccc(CN5CCN(C)CC5)cc4)c3c21` (stereo not given), the growth in the assay with NCI-H23 lung was -9.63% (active); in the assay on NCI-H226 lung, 14.9%; in the assay with NCI-H322M lung it was 8.74% (active); in the assay with HOP-62 NSCLC it was 0.169% (active); in the assay on NCI-H460 lung it was -59% (active); with HOP-92 NSCLC it was -29.2% (active). For the same compound, the growth in the assay on NCI-H522 lung is -1.37% (active); in the assay on A549/ATCC NSCLC, 4.85% (active); in the assay with 786-0 renal it was -4.45% (active); in the assay with COLO 205 colon, -70.8% (active).

As to `Cc1ccsc1C(NC(=O)c1ccccc1)c1cc(Cl)c2cccnc2c1O` (stereo not given), the growth in the assay on NCI-H23 lung was 28.1%; in the assay on NCI-H226 lung, 38.5%; with NCI-H322M lung it was 32%; in the assay with HOP-62 NSCLC, 15%; in the assay with NCI-H460 lung it was 7.44% (active); in the assay on HOP-92 NSCLC, 35%. In addition, the growth with NCI-H522 lung was 9.39% (active); with A549/ATCC NSCLC, 14.3%; with 786-0 renal, 18.2%; in the assay on COLO 205 colon, 11.7%.

With `CNC(=O)c1cnc(C)nc1-c1cc(C(C)(C)C)c(O)c(C(C)(C)C)c1`, the growth in the assay on NCI-H23 lung was 103%; in the assay with NCI-H226 lung it was 98.2%; in the assay on NCI-H322M lung it was 104%; in the assay with HOP-62 NSCLC, 99.9%; in the assay on NCI-H460 lung it was 108%; with HOP-92 NSCLC it was 74%. Moreover, the growth was 83.2% in the assay on NCI-H522 lung, 95.9% in the assay with A549/ATCC NSCLC, 88.9% in the assay on 786-0 renal and 105% with COLO 205 colon.

On to `CC(=Nc1ccccc1)C1=C(O)C(Cc2ccccc2)NC1=O` (stereo not given), for which the growth was -1.27% (active) with NCI-H23 lung; 15.4% with NCI-H226 lung; 45.7% in the assay with NCI-H322M lung; 16.7% in the assay on HOP-62 NSCLC; 3.86% (active) in the assay on NCI-H460 lung; -9.07% (active) with HOP-92 NSCLC. For the same compound, the growth is -15.4% (active) in the assay on NCI-H522 lung, -28.9% (active) in the assay with A549/ATCC NSCLC, 8.26% (active) with 786-0 renal and -71.8% (active) in the assay with COLO 205 colon.

As to `CN(C)CCOC(=O)Nc1nc2ccc(Sc3ccccc3)cc2[nH]1`, the growth with NCI-H23 lung was 44%; with NCI-H226 lung it was 61.8%; in the assay with NCI-H322M lung, 36.9%; in the assay with HOP-62 NSCLC, 29.1%; in the assay on NCI-H460 lung, 13%; in the assay with HOP-92 NSCLC, 41.8%. Besides, the growth is -24% (active) in the assay with NCI-H522 lung, 38.7% in the assay with A549/ATCC NSCLC, 42.2% in the assay with 786-0 renal and 8.53% (active) in the assay with COLO 205 colon.

Take `CC(C)(C)OC(=O)N1CCC(O)[C@@H](O[Si](c2ccccc2)(c2ccccc2)C(C)(C)C)[C@H]1/C=C/c1ccccc1` (stereo not given in full): the growth with NCI-H23 lung is 34.4%; in the assay with NCI-H226 lung, 47.9%; in the assay on NCI-H322M lung, 83.5%; in the assay with HOP-62 NSCLC, 67.4%; with NCI-H460 lung it was 36.1%; in the assay with HOP-92 NSCLC it was 36%. Also, the growth is 30.1% with NCI-H522 lung, 41.9% in the assay with A549/ATCC NSCLC, 52.2% in the assay on 786-0 renal and 49% in the assay with COLO 205 colon.

With `CC(C)(C)c1ccc(Cn2cc(CSc3nc4ccccc4s3)nn2)cc1`, the growth is 90.4% with NCI-H23 lung; 83% in the assay with NCI-H226 lung; 86.2% in the assay on NCI-H322M lung; 87.6% with HOP-62 NSCLC; 103% with NCI-H460 lung; 80.6% in the assay with HOP-92 NSCLC. The growth with NCI-H522 lung is 84.4%; with A549/ATCC NSCLC, 83.5%; with 786-0 renal, 96.2%; in the assay on COLO 205 colon, 102%.

Consider `Cn1cnc(-c2cc3nccc(Oc4ccc(NC(=S)NC(=O)Cc5ccccc5)cc4F)c3s2)c1`, for which the growth with NCI-H23 lung is 72.5%; in the assay with NCI-H226 lung, 54.5%; with NCI-H322M lung, 108%; in the assay with HOP-62 NSCLC it was 78.9%; in the assay with NCI-H460 lung, 93.5%; in the assay with HOP-92 NSCLC, 50.2%. The growth was 41.5% in the assay with NCI-H522 lung, 53.9% in the assay with A549/ATCC NSCLC, 98.1% with 786-0 renal and 89% in the assay on COLO 205 colon.

Turning to `Cc1ccc2oc(=O)cc(-c3cc(-c4cc5ccccc5oc4=O)nc(N)c3C#N)c2c1`, the growth in the assay with NCI-H23 lung was 62.7%; with NCI-H226 lung, 93.3%; in the assay on NCI-H322M lung, 72.8%; in the assay on HOP-62 NSCLC, 35.9%; in the assay on NCI-H460 lung, 27%; with HOP-92 NSCLC it was 40.1%. Besides, the growth in the assay on NCI-H522 lung was 87.6%; with A549/ATCC NSCLC, 54.8%; with 786-0 renal, 15.6%; in the assay with COLO 205 colon, 80.2%.

With `CSC1=C(N)C(=O)c2[nH]cc(CO)c2C1=N`, the growth in the assay with NCI-H23 lung is -29.3% (active); with NCI-H226 lung it was -65.3% (active); in the assay on NCI-H322M lung, -97.2% (active); in the assay with HOP-62 NSCLC it was -72.1% (active); with NCI-H460 lung it was -59.2% (active); in the assay on HOP-92 NSCLC, -71.7% (active). Moreover, the growth in the assay on NCI-H522 lung is -43.4% (active); in the assay on A549/ATCC NSCLC it was -57.4% (active); in the assay with 786-0 renal, -70.1% (active); in the assay on COLO 205 colon it was -77.6% (active).

With `Cc1c(CN2CCN(C(=O)[C@H](C)O)CC2)sc2c(N3CCOCC3)nc(-c3cnc(N)nc3)nc12`, the growth with NCI-H23 lung is 6.62% (active); in the assay with NCI-H226 lung it was -4.64% (active); with NCI-H322M lung, -26.1% (active); with HOP-62 NSCLC, -10.3% (active); with NCI-H460 lung, 3% (active); in the assay with HOP-92 NSCLC it was -24.6% (active). The growth in the assay with NCI-H522 lung was -12.2% (active); in the assay with A549/ATCC NSCLC, -20.8% (active); in the assay on 786-0 renal, -19% (active); in the assay on COLO 205 colon, -32.3% (active).

Source of the values: PubChem BioAssay (NCI).
